The supplement of paper PMC10849652
About 7,900 targets were measured; listed, in parts, are those with a hit and a random draw of the rest. About 0.6% of all pairs of compound and target were hits. A number with no mark means an inactive call.

Experiments:
Experiment in all cases: log2 fold change, soluble protein after heating vs DMSO (PISA); higher = thermal stabilisation; K562 cells, 10 uM, 30 min; active = over 0.2 and 3.5 SD of the protein, either way, in both replicates (recomputed)
epoxomicin = compound: CC[C@H](C)[C@@H](C(=O)N[C@@H]([C@@H](C)O)C(=O)N[C@@H](CC(C)C)C(=O)[C@]1(CO1)C)NC(=O)[C@H]([C@@H](C)CC)N(C)C(=O)C [epoxomicin]
Method in brief: (§1)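 Thermal stability values are relative to control samples and come from duplicates. They are expressed as log2 fold changes. For measurement, K562 cells (2×10^6 cells/mL) received 10 μM compound for 30 min, and aliquots were heated for 3 min over 48°C-58°C, pooled, and extracted at 4°C in PBS with 0.5% NP-40. Soluble protein, the supernatant after 21,000xg for 90 min, was quantified by TMTpro 16plex LC-MS/MS with equalised channel sums.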

[1] = compound: CN(C)CC(=O)Nc1ccc2[nH]c(=O)c3ccccc3c2c1
Method in brief: as §1

rosiglitazone = compound: CN(CCOC1=CC=C(C=C1)C[C@H]2C(=O)NC(=O)S2)C3=CC=CC=N3 (racemic) [rosiglitazone]
Method in brief: as §1

[2] = compound: CN1C2=C(C3=C1C(=O)N(N=C3)CC4=CC(=CC=C4)N)SC(=C2)S(=O)C
Method in brief: as §1

saracatinib = compound: CN1CCN(CCOc2cc(OC3CCOCC3)c3c(Nc4c(Cl)ccc5c4OCO5)ncnc3c2)CC1 [saracatinib]
Method in brief: as §1

alvocidib = compound: CN1CC[C@H](c2c(O)cc(O)c3c(=O)cc(-c4ccccc4Cl)oc23)[C@H](O)C1 [alvocidib]
Method in brief: as §1

Tubastatin A = compound: CN1CCc2c(c3ccccc3n2Cc2ccc(C(=O)NO)cc2)C1 [Tubastatin A]
Method in brief: as §1

defactinib = compound: CNC(=O)c1ccc(Nc2ncc(C(F)(F)F)c(NCc3nccnc3N(C)S(C)(=O)=O)n2)cc1 [defactinib]
Method in brief: as §1

[3] = compound: CNc1nc(-c2ccc3c(N)n[nH]c3c2)cc(N2C[C@@H](C(=O)NC3CCCCC3)CC[C@H]2C)n1
Method in brief: as §1

[4] = compound: COC(=O)[C@H](CCSC)NC(=O)C1=C(C=C(C=C1)NC[C@H](CS)N)C2=CC=CC=C2
Method in brief: as §1

[5] = compound: CC[C@@H]1C(=O)N(C)c2cnc(Nc3ccc(C(=O)NC4CCN(C)CC4)cc3OC)nc2N1C1CCCC1
Method in brief: as §1

volasertib = compound: CC[C@@H]1C(=O)N(C)c2cnc(Nc3ccc(C(=O)N[C@H]4CC[C@H](N5CCN(CC6CC6)CC5)CC4)cc3OC)nc2N1C(C)C [volasertib]
Method in brief: as §1

[6] = compound: CCn1c(C(=O)N(C2CC2)C2CC2)cc2c3c(ncn3C)c(Nc3cc(C)n(C)n3)nc21
Method in brief: as §1

[7] = compound: CCn1cc(-c2ccnc3[nH]c(-c4cccc(CN(C)C)c4)cc23)c(-c2ccc(NC(=O)N(C)C)cc2)n1
Method in brief: as §1

[8] = compound: CN1CCC(CNc2ccc3ncc(-c4cccc(OC(F)(F)F)c4)n3n2)CC1
Method in brief: as §1

sotrastaurin = compound: CN1CCN(c2nc(C3=C(c4c[nH]c5ccccc45)C(=O)NC3=O)c3ccccc3n2)CC1 [sotrastaurin]
Method in brief: as §1

[9] = compound: CNC(=O)C1=CC=CC=C1NC2=NC(=NC=C2Cl)NC3=C(C=C(C=C3)N4CCOCC4)OC
Method in brief: as §1

rucaparib = compound: CNCc1ccc(-c2[nH]c3cc(F)cc4c3c2CCNC4=O)cc1 [rucaparib]
Method in brief: as §1

encorafenib = compound: COC(=O)N[C@@H](C)CNc1nccc(-c2cn(C(C)C)nc2-c2cc(Cl)cc(NS(C)(=O)=O)c2F)n1 [encorafenib]
Method in brief: as §1

[10] = compound: CC[C@H](C)N1C=C(C2=C(C=C(C=C21)C3=CN=C(C=C3)N4CCNCC4)C(=O)NCC5=C(C=C(NC5=O)C)C)C
Method in brief: as §1

Sequence of UniProt P57081 (P57081 whole entry, looked up): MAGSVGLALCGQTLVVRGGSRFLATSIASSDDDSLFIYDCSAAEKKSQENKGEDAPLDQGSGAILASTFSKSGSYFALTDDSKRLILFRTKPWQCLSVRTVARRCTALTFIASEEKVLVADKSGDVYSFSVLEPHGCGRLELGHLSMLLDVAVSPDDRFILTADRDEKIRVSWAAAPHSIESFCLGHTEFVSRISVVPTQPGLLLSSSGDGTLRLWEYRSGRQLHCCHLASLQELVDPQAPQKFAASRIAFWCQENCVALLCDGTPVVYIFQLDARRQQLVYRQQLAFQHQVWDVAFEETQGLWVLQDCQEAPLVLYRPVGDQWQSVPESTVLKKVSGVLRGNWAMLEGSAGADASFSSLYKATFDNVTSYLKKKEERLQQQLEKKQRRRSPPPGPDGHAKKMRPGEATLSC
Sequence of UniProt O75691 (O75691 whole entry, looked up): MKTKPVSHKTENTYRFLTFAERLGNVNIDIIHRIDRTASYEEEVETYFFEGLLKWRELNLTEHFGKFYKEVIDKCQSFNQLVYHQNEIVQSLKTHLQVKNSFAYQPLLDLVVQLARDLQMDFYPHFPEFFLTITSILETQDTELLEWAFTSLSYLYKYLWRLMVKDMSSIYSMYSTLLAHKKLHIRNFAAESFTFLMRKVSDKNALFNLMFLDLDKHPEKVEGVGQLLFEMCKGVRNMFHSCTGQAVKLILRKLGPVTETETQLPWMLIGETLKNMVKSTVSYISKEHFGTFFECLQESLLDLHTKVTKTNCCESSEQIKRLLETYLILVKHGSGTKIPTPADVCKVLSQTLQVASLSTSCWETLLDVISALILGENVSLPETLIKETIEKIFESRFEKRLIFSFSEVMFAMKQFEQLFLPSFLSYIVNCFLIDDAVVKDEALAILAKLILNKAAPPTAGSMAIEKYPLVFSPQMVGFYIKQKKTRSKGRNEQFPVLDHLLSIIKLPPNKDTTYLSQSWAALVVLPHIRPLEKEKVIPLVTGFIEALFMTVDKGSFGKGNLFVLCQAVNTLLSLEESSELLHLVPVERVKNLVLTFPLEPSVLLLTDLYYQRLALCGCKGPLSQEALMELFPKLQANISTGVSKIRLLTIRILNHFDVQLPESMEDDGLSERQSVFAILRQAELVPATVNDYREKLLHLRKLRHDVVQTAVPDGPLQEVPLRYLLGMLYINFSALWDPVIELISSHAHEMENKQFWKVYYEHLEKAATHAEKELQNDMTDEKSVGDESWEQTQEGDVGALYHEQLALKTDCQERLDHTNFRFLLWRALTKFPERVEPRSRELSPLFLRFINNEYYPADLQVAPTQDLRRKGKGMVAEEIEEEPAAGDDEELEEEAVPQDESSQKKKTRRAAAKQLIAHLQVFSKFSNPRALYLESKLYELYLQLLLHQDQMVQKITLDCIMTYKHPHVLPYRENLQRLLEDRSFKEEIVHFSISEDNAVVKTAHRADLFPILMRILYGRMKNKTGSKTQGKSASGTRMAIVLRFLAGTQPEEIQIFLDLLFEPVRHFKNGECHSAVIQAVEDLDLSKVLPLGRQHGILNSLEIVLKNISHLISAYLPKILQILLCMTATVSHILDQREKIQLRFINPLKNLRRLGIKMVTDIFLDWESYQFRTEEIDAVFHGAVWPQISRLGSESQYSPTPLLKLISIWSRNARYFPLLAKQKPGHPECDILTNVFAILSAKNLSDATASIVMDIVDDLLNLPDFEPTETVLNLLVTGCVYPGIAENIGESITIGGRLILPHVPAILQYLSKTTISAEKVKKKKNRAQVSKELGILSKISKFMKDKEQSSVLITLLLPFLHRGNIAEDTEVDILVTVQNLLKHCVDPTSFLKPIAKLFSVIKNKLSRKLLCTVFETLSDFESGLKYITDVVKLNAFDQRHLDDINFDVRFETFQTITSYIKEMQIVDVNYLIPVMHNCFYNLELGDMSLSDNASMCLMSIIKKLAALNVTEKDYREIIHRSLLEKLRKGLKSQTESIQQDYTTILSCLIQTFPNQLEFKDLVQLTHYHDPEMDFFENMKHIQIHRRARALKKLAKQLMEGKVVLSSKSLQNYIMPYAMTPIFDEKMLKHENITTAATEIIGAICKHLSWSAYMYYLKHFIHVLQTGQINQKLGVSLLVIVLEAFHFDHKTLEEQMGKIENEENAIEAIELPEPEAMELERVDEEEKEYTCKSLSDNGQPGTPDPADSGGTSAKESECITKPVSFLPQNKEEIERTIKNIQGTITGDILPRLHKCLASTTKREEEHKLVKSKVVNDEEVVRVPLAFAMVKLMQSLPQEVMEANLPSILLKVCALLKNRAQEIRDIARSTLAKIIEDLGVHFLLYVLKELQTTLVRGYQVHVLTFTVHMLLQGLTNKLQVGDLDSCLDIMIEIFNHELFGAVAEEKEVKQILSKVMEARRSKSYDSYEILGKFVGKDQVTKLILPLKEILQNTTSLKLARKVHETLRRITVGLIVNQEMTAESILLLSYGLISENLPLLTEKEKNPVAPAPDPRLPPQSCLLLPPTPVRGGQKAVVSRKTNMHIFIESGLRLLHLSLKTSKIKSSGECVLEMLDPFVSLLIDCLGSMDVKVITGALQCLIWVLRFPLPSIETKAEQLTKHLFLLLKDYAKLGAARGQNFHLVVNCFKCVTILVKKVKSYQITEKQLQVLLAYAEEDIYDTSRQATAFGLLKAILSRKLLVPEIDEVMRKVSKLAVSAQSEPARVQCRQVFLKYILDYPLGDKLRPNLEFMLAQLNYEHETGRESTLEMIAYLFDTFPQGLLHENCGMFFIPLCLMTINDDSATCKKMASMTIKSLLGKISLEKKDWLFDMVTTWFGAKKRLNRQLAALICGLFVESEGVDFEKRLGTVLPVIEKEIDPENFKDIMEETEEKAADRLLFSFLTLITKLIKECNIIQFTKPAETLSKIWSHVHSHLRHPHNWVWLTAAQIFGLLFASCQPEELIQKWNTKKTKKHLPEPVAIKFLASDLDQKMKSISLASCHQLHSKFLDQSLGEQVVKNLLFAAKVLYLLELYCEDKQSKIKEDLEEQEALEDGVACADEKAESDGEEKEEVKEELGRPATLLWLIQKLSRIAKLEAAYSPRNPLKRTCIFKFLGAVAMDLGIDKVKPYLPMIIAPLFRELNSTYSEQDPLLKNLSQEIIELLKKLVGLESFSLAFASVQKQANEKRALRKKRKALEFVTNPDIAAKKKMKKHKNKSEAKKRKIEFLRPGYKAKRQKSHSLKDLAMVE
Sequence of UniProt Q7Z3V4 (Q7Z3V4 whole entry, looked up): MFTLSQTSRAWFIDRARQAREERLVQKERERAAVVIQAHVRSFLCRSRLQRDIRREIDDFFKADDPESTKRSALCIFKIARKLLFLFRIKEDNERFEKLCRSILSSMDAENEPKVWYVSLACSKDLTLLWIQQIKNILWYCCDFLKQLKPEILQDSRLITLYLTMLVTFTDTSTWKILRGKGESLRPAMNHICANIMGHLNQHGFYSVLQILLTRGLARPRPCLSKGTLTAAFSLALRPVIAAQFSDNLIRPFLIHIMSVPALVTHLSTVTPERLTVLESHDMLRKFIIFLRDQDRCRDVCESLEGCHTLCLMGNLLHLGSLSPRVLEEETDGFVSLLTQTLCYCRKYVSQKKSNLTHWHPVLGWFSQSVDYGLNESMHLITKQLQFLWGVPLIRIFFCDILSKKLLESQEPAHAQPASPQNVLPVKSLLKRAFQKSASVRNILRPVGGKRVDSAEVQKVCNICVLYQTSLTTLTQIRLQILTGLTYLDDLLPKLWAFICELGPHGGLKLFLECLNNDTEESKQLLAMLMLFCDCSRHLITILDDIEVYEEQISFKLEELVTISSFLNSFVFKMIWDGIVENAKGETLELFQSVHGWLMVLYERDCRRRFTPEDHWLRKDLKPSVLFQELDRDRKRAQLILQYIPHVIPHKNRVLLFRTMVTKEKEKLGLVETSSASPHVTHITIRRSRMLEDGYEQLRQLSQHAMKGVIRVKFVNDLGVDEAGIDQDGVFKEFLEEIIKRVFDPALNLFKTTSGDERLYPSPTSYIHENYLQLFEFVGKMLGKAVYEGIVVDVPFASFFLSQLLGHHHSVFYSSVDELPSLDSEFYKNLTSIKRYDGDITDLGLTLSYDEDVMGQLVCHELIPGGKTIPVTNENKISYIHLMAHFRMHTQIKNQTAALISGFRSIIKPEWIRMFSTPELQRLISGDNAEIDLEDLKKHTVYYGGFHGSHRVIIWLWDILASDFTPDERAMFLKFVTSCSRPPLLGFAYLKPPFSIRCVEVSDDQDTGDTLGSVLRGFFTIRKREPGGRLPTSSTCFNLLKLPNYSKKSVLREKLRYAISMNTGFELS
Sequence of UniProt P36406 (P36406 whole entry, looked up): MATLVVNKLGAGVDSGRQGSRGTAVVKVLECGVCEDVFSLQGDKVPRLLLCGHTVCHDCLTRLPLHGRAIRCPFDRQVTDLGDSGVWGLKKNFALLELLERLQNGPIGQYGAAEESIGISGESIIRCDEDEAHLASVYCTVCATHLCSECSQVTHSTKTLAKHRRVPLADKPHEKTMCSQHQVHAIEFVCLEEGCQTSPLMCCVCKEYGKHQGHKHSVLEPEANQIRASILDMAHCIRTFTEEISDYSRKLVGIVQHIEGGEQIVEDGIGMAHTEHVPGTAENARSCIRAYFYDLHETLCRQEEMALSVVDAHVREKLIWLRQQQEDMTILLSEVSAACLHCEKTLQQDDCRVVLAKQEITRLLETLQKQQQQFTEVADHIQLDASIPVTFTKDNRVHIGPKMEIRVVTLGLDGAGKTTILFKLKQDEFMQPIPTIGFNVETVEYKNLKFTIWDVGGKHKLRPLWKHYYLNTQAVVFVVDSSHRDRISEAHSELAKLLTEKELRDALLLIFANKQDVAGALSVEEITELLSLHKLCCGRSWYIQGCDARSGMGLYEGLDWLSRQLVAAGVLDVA
Sequence of UniProt P51668 (P51668 whole entry, looked up): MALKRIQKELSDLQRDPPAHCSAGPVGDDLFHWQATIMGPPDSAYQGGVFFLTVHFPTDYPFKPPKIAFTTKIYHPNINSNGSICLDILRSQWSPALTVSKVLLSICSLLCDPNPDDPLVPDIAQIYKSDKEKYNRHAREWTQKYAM
Sequence of UniProt Q629K1 (Q629K1 whole entry, looked up): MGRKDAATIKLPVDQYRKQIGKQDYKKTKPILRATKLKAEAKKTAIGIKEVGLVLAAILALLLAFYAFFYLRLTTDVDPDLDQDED

Row | Target | log2 fold change (epoxomicin) | log2 fold change [1] | log2 fold change (rosiglitazone) | log2 fold change [2] | log2 fold change (saracatinib) | log2 fold change (alvocidib) | log2 fold change (Tubastatin A) | log2 fold change (defactinib) | log2 fold change [3] | log2 fold change [4] | log2 fold change [5] | log2 fold change (volasertib) | log2 fold change [6] | log2 fold change [7] | log2 fold change [8] | log2 fold change (sotrastaurin) | log2 fold change [9] | log2 fold change (rucaparib) | log2 fold change (encorafenib) | log2 fold change [10]
1 | WARS1 (UniProt G3V227) | -0.28 | -0.045 | 0.309 | 0.207 | 0.003 | -0.065 | -0.053 | -0.001 | 0.021 | 0.3 | – | – | – | – | – | – | – | – | – | –
2 | TXNRD1 isoform 7 (UniProt Q16881) | 0.155 | -0.074 | 0.024 | 0.101 | -0.202 | – | – | -0.194 | 0.065 | 0.062 | 0.054 | -0.106 | -0.001 | -0.501 | -0.028 | 0.019 | -0.364 | 0.263 | -0.085 | –
3 | TOM1L2 (UniProt Q6ZVM7) | -0.035 | 0.127 | – | -0.071 | -0.02 | -0.357 (active) | – | -0.072 | -0.05 | 0.058 | – | – | 0.09 | – | – | -0.091 | -0.102 | – | – | -0.025
4 | UBE3B (UniProt Q7Z3V4) | -0.023 | – | 0.179 | -0.007 | -0.028 | 0.122 | 0.128 | – | -0.032 | – | – | -0.554 (active) | – | – | – | 0.005 | – | – | – | 0.088
5 | UBAP2L (UniProt F8W726) | – | – | 0.123 | – | – | – | -0.039 | – | – | – | 0.077 | -0.002 | 0.008 | 0.025 | -0.027 | – | -0.05 | -0.006 | -0.021 | -0.094
6 | TRPT1 isoform 4 (UniProt Q86TN4) | – | – | – | – | – | – | – | – | – | – | 0.084 | – | 0.071 | – | – | -0.208 | -0.069 | 0.101 | 0.036 | –
7 | WDR75 (UniProt Q8IWA0) | -0.156 | -0.073 | -0.061 | 0.166 | -0.109 | 0.147 | 0.173 | 0.144 | 0.162 | -0.197 | – | -0.153 | – | – | – | – | – | – | – | -0.041
8 | TMEM219 (UniProt Q86XT9) | 0.035 | 0.094 | 0.078 | -0.085 | 0.261 | -0.12 | -0.059 | -0.185 | 0.176 | -0.093 | – | -0.111 | 0.002 | 0.037 | -0.029 | 0.03 | -0.016 | – | – | 0.033
9 | TSC2 (UniProt P49815) | -0.01 | – | -0.052 | – | – | -0.134 | 0.437 | – | – | – | -0.062 | -0.23 | -0.295 | 0.016 | -0.041 | -0.085 | -0.603 | -0.097 | 0.042 | –
10 | TSPAN13 (UniProt O95857) | -0.148 | 0.512 (active) | 0 | -0.036 | -0.055 | -0.305 | -0.11 | -0.104 | -0.029 | -0.291 | – | 0.098 | 0.097 | -0.098 | -0.003 | 0.044 | 0.054 | – | – | -0.083
11 | TVP23C (UniProt Q96ET8) | – | -0.025 | – | 0 | 0.025 | -0.135 | 0 | 0.039 | 0.015 | 0.067 | 0.097 | 0.068 | 0.039 | -0.019 | -0.033 | – | 0.042 | -0.205 | 0.129 | –
12 | WARS1 (UniProt G3V339) | -0.238 | – | – | – | – | – | – | – | – | – | – | – | – | – | – | – | – | – | – | –
13 | USP48 (UniProt Q86UV5) | – | – | 0.101 | – | – | – | – | – | – | – | -0.159 | – | -0.045 | – | – | -0.123 | -0.045 | -0.102 | 0.318 | 0.059
14 | UBE2J2 isoform 3 (UniProt Q8N2K1) | 0.254 | 0.04 | 0.068 | -0.055 | 0.07 | -0.226 | 0.091 | -0.061 | 0.055 | -0.053 | -0.07 | -0.157 | 0.047 | -0.418 | 0.122 | 0.044 | -0.114 | 0.081 | 0.014 | –
15 | UTP3 (UniProt Q9NQZ2) | -0.376 | -0.052 | -0.41 | 0.165 | 0.232 | 0.173 | 0.067 | 0.104 | -0.106 | 0.051 | 0.067 | -0.012 | -0.007 | 0.236 | 0.092 | -0.1 | 0.094 | 0.238 | 0.23 | –
16 | WARS1 (UniProt G3V3P2) | – | – | 1.27 | – | – | – | – | – | – | – | – | – | – | – | – | 0.336 | – | – | – | –
17 | WARS1 (UniProt G3V277) | – | -0.163 | 0.078 | – | – | – | 0.005 | 0 | – | 0.14 | – | – | -0.084 | 0.098 | -0.12 | 0.021 | -0.052 | – | – | -0.041
18 | UBE2D1 (UniProt P51668) | – | 0.017 | 0.099 | -0.109 | 0.03 | -0.055 | -0.058 | -0.016 | -0.105 | -0.047 | -0.123 | -0.333 (active) | 0.037 | -0.045 | -0.095 | 0.056 | -0.035 | 0.006 | 0.01 | -0.024
19 | WDR4 isoform 3 (UniProt P57081) | 0.017 | – | 0.142 | – | – | – | – | – | – | – | – | – | – | -0.044 | -0.036 | 0.098 | – | – | – | –
20 | TTC26 | – | -0.088 | 0.068 | – | – | – | -0.033 | 0.265 | – | 0.144 | – | – | – | – | – | – | – | – | – | –
21 | TTC33 (UniProt Q6PID6) | 0.049 | -0.075 | 0.035 | -0.048 | -0.103 | 0.041 | – | 0.013 | -0.152 | 0.054 | 0.038 | -0.027 | 0.012 | -0.449 (active) | 0.138 | 0.009 | 0.012 | -0.008 | -0.014 | –
22 | UBXN8 (UniProt O00124) | 0.073 | -0.051 | 0.259 | 0.147 | -0.054 | 0.102 | -0.144 | 0.065 | -0.112 | -0.095 | 0.081 | -0.179 | – | -0.039 | -0.297 | 0.027 | – | -0.568 (active) | 0.094 | –
23 | TRIQK (UniProt Q629K1) | -0.02 | – | 0.039 | -0.04 | -0.014 | 0.011 | -0.094 | – | -0.045 | – | – | – | – | – | – | -0.112 | – | – | – | –
24 | UTP20 (UniProt O75691) | -0.355 | – | – | – | – | – | -0.028 | – | – | – | – | 0.093 | 0.105 | – | – | – | -0.051 | – | – | –
25 | XRCC1 (UniProt P18887) | -0.1 | – | – | -0.192 | 0.008 | -0.029 | 0.055 | – | 0.148 | – | – | – | -0.09 | 0.006 | -0.239 | -0.264 | 0.05 | – | – | –
26 | TRIM23 (UniProt P36406) | – | 0.025 | -0.231 | -0.116 | 0.033 | -0.034 | 0.032 | -0.004 | 0.035 | -0.039 | 0.013 | – | -0.059 | -0.089 | -0.228 | 0.075 | -0.049 | 0.057 | 0.012 | 0.049
27 | WEE1 (UniProt P30291) | 0.203 | -0.103 | 0.072 | 0.046 | 0.068 | 0.084 | 0.117 | -0.029 | -0.052 | 0.082 | – | 0.07 | 0.003 | -0.209 | 0.195 | 0.007 | 0.075 | – | – | -0.028
28 | TUBA4A (UniProt C9JJQ8) | – | 0.09 | -0.078 | 0.114 | -0.148 | -0.191 | 0.147 | -0.215 | 0.131 | -0.055 | -0.115 | 0.099 | – | – | – | -0.084 | – | 0.186 | 0.078 | –
